Compounds without any hit were thinned out: in the full panel of roughly 83,000, 20% have a hit.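 Method: cells in 96-well plates; compound added at one concentration; 48 h incubation; percent growth measured; values under 10 scored active.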 Values without a mark were called inactive. Activity calls are given as the source filed them.
Tests used:
Experiment in all cases: NCI-60 one-dose screen, 48 h (100 = growth as untreated, 0 = no growth, -100 = all killed)
Conditions in all cases: 10 µM
BT-549 breast = test system: BT-549 breast
MDA-MB-435 melanoma = test system: MDA-MB-435 melanoma
SW-620 colon = test system: SW-620 colon
MCF7 breast = test system: MCF7 breast
HCT-116 colon = test system: HCT-116 colon
HCC-2998 colon = test system: HCC-2998 colon
KM12 colon = test system: KM12 colon

Row | SMILES | growth (BT-549 breast) | growth (MDA-MB-435 melanoma) | growth (SW-620 colon) | growth (MCF7 breast) | growth (HCT-116 colon) | growth (HCC-2998 colon) | growth (KM12 colon)
1 | CCOC(=O)C(CSC(c1ccccc1)(c1ccccc1)c1ccccc1)NC(=O)C(CSC(c1ccccc1)(c1ccccc1)c1ccccc1)NC(c1ccccc1)(c1ccccc1)c1ccccc1 (stereo not given) | 109% | 86.1% | 104% | 95% | 108% | 113% | 111%
2 | O=[N+]([O-])c1ccc(N/N=C/c2cccc3ccccc23)nc1 | 106% | 118% | 117% | 75.6% | 95.8% | 101% | 99.1%
3 | CCCC1(CC(=O)O)OCCc2c1[nH]c1ccccc21 (stereo not given) | 119% | 106% | 115% | 102% | 107% | 69.9% | 102%
4 | CC(C)N(CCNc1nc(C(Cl)(Cl)Cl)nc2cc(Cl)ccc12)C(C)C | 21.3% | -47.2% (active) | -30.6% (active) | -85.6% (active) | -90.6% (active) | -50.2% (active) | -79.1% (active)
5 | COc1ccc(OC)c(NC(=O)c2sc3nc4c(cc3c2N)C(=O)CCC4)c1 | 93.7% | 28.4% | 82.3% | 81.3% | 97% | 78.6% | 74.8%
6 | CCCC#CCN(CC)CC | 120% | 95% | 107% | 102% | 109% | 120% | 111%
7 | COc1ccc(-c2nc3ncccn3c2-c2nnc(-c3ccc(F)cc3)o2)cc1 | 99.7% | 107% | 105% | 92.7% | 99.3% | 104% | 104%
8 | COc1cc(Nc2ccnc(NCCNc3ccnc4cc(Cl)ccc34)n2)cc(OC)c1 | 51.4% | -50.7% (active) | 19.9% | 8.25% (active) | -20.2% (active) | 29.7% | 55.3%
9 | Nc1ccc2c(c1)Cc1cc(N)c(Br)cc1-2 | 94.4% | 102% | 108% | 51.4% | 101% | 80.8% | 99.6%
10 | COc1ccc2c(c1)C(=O)c1c-2c(OCCN2CCCCC2)nc2ccc(OC)cc12 | 51.3% | 23.9% | 8.07% (active) | 9.47% (active) | 7.15% (active) | 39.8% | 29.2%
11 | CN(C)CCN1C(=O)c2cccc3cc(N)cc(c23)C1=O | 46.9% | 33.7% | 21% | 7.96% (active) | 13.7% | 15.4% | 28.8%
12 | COc1ccc2c(c1)C(=O)c1c-2c(=O)n(CCCN(C)C)c2cc(OC)c(OC)cc12 | 86.1% | 80.9% | 56.8% | 28.4% | 53.1% | 82.8% | 69.5%
13 | COc1ccc(S(=O)(=O)NCCCNc2nccc(-c3c(-c4ccc(F)cc4)nc4sccn34)n2)cc1 | 70.6% | 27.9% | 74.8% | 33.6% | 42.1% | 65.5% | 40.6%
14 | O=C(CCCCC[P+](c1ccccc1)(c1ccccc1)c1ccccc1)NC(COC(=O)C(Cl)Cl)(COC(=O)C(Cl)Cl)COC(=O)C(Cl)Cl | 94.9% | 102% | 107% | 95.2% | 100% | 109% | 107%
15 | NC(=O)SCC(=O)Nc1ccc(S(N)(=O)=O)cc1 | 111% | 106% | 99.2% | 104% | 109% | 102% | 101%
16 | CC(=O)N1N=C(c2ccc(Cl)cc2)CC1c1sc(Cl)nc1Cl (stereo not given) | 89.9% | 89.2% | 102% | 85.9% | 75.9% | 94.8% | 93.5%
17 | CCCCCCN1C(=O)C2=C(c3ccc(Cl)cc3)Nc3c(c(C)nn3-c3ccccc3)C2c2ccccc21 (stereo not given) | 102% | 89.8% | 111% | 77.8% | 87.9% | 92.1% | 107%
18 | O=C(Nc1cccc(Cl)c1)Nc1nccs1 | 90.1% | 62% | 103% | 57.8% | 94% | 89.7% | 81.2%

Row | SMILES | growth (BT-549 breast) | growth (MDA-MB-435 melanoma) | growth (SW-620 colon) | growth (MCF7 breast) | growth (HCT-116 colon) | growth (HCC-2998 colon) | growth (KM12 colon)
19 | NC1(C(=O)O)CSSC1 | 85.4% | 89.4% | 99.4% | 43.4% | 83.1% | 118% | 93.4%
20 | CC(C)=NNc1ncnc2c1ncn2C1OC(CO)C(O)C1O (stereo not given) | 43% | 18% | 9.33% (active) | 12.2% | 1.45% (active) | -10.2% (active) | 2.36% (active)
21 | S=c1[nH]ccn1-c1c(Cl)cccc1Cl | 88.9% | 97.3% | 106% | 97.8% | 93.9% | 99.5% | 104%
22 | COc1ccc(/C=C/C(=O)Nc2ccc(-c3nc4ccc(F)cc4s3)cc2)cc1 | 86.7% | 97% | 106% | 38.9% | 88.5% | 99.1% | 101%
23 | COc1cc(-c2cc(/C=C/C(=O)c3ccc(F)c(F)c3)[nH]n2)cc(OC)c1OC | 94.2% | 51.7% | 67.2% | 48.3% | 29.3% | 87.1% | 41%
24 | O=C(CC(C(=O)c1ccccc1)N1CCOCC1)c1ccccc1 (stereo not given) | 99.6% | 107% | 60.8% | 43.4% | 77.3% | 104% | 105%
25 | O=C(Nc1cccc(-n2cc(-c3ccncc3)c(-c3ccc(O)c(Cl)c3)n2)c1)Nc1cccc(C(F)(F)F)c1 | 13.3% | -35.3% (active) | 13.2% | -6.1% (active) | 5.24% (active) | 20.4% | -14.7% (active)
26 | CCCCCCCCCCCCCCCC(=O)OC1[C@@H](OC(=O)CCCCCCCCCCCCCCC)[C@@H](C(=O)N[C@@H](CCCCN)C(=O)OC)O[C@H]1n1cnc2c(=O)[nH]c(NC(=O)C(C)C)nc21 (stereo not given in full) | 105% | 99.6% | 104% | 96.4% | 85.4% | 101% | 95%
27 | COc1ccc(Oc2nc(NC3CCCC3)nc(Sc3ccc(OC)cc3)n2)cc1 | 91.9% | 89% | 87.9% | 69.3% | 45.1% | 98.8% | 83.9%
28 | COc1ccc(Cl)cc1C(=O)Nc1nc2ccc(Cl)cc2s1 | 97.7% | 97.6% | 101% | 41.7% | 53.2% | 102% | 94.8%
29 | O=C(CCCCCCC(=O)Nc1cccnc1)NO | 69.5% | 19.8% | 35.6% | 35.3% | 9.09% (active) | 40% | 6.19% (active)
30 | O=S(=O)(NCCCNc1nccc(-c2c(-c3ccc(F)cc3)nc3sccn23)n1)c1ccc2ccccc2c1 | 46.1% | 25.7% | 51.9% | 30.3% | 37.2% | 7.22% (active) | 19.9%
31 | CN1c2ccccc2[C@]2(Cc3ccccc3)Cc3ccccc3N[C@H]12 | 122% | 117% | 101% | 94.1% | 91.8% | 103% | 104%
32 | CSc1nc(=O)n(Cc2ccc(Cl)cc2)c(=O)[nH]1 | 98% | 114% | 110% | 99.3% | 103% | 103% | 108%
33 | Clc1ccc(/C=C2\CCCC3=C2N=C2SC=NN2C3c2ccc(Cl)cc2)cc1 (stereo not given) | 117% | 76.7% | 94.1% | 23.7% | 5.7% (active) | 77.2% | 83.9%
34 | COc1cc2cc3c(nc2cc1OC)CCN3Cc1ccc(NC(=O)Nc2ccc(F)cc2F)cc1 | 76.7% | 89% | 100% | 81.3% | 81.3% | 85.1% | 87.2%
35 | Cc1ccc(N=Nc2c(N)nc(N)[nH]c2=O)cc1C | 98.5% | 95.1% | 102% | 94.4% | 96.8% | 113% | 111%
